Measured values from PubChem BioAssay (Tox21).
Where “and” joins values, the source holds several entries; their conditions need not be identical. Equal entries are not always repeated. Results filed as inconclusive are left out. Calls of active or inactive are those of the source. Unless noted, the call rests on the fitted dose curve; in most records, active means well fitted curve in the direction sought with a large enough effect in the repeat runs; inconclusive means weak or mixed curves; inactive means no such curve, though single readings can be large; an effect the other way counts as inactive or inconclusive.

Columns and labels:
[1] = A CellTox Green Cytotoxicity Assay to monitor cytotoxicity in HEK293 cells - 32 hour (AID 1224881); further: nearly all actives have a fitted effect of over 40% in size; further: potency means the concentration at half of the fitted maximal effect
Procedure, shortened: (§1)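 Homogeneous no-lysis format: HEK293 cell suspension mixed with CellTox Green reagent, seeded, incubated 5 h at 37 C/5% CO2, then dosed by pintool with compound in DMSO.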

[2] = A CellTox Green Cytotoxicity Assay to monitor cytotoxicity in HepG2 cells - 0 hour (AID 1224882); further: nearly all actives have a fitted effect of over 35% in size
Procedure, shortened: (§2)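 Fluorescent DNA-binding dye, 600 HepG2 cells/well, 5 h preincubation then compound in DMSO; same plates read at 0–40 h, 37 C.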

[3] = A CellTox Green Cytotoxicity Assay to monitor cytotoxicity in HEK293 cells - 8 hour (AID 1224884); further: nearly all actives have a fitted effect of over 35% in size
Procedure, shortened: as §1

[4] = qHTS RealTime-Glo MT Cell Viability Assay in HepG2 cells - 16 hour (AID 1224885); further: nearly all actives have a fitted effect of over 50% in size; further: potency means the concentration at half of the fitted maximal effect
Procedure, shortened: (§3)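 Tox21 10K library screened in qHTS format on HepG2 cells carrying RealTime-Glo reagents. Compounds were added after a 5 h preincubation, and the luminescent signal from continuous culture was measured repeatedly during 40 h treatment.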

[5] = qHTS RealTime-Glo MT Cell Viability Assay in HEK293 cells - 24 hour (AID 1224886); further: nearly all actives have a fitted effect of over 50% in size; further: potency means the concentration at half of the fitted maximal effect
Procedure, shortened: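 Luminescence generated by NanoLuc from substrate produced by living HEK293 cells served as the viability signal. Each value reflects the reading at its stated time point during continuous 40 h compound exposure at 37 C.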

[6] = qHTS RealTime-Glo MT Cell Viability Assay in HEK293 cells - 8 hour (AID 1224887); further: top concentration of the series differs between compounds; nearly all actives have a fitted effect of over 50% in size
Procedure, shortened: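 Measured as luminescence from the same continuously cultured HEK293 wells at successive time points (0, 8, 16, 24, 32, 40 h) after compound addition. Reagent present from seeding; dosing at 5 h; incubation 37 C.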

[7] = A CellTox Green Cytotoxicity Assay to monitor cytotoxicity in HEK293 cells - 16 hour (AID 1224888); further: nearly all actives have a fitted effect of over 35% in size
Procedure, shortened: as §1

[8] = qHTS RealTime-Glo MT Cell Viability Assay in HepG2 cells - 0 hour (AID 1224889); further: nearly all actives have a fitted effect of over 50% in size
Procedure, shortened: as §3

[9] = A CellTox Green Cytotoxicity Assay to monitor cytotoxicity in HepG2 cells - 8 hour (AID 1224890); further: nearly all actives have a fitted effect of over 45% in size
Procedure, shortened: as §2

[10] = qHTS assay to identify small molecule antagonists of the estrogen receptor alpha (ER-alpha) signaling pathway using the BG1 cell line in the presence of 0.1 nM 17-beta-estradiol - cell viability counter screen (AID 1259241); further: nearly all actives have a fitted effect of over 40% in size
Procedure, shortened: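 Cells were plated and left 24 hr, compounds in DMSO were pinned in, 17beta-estradiol was added to 0.1 nM final, and after 22 hr CellTiter-Fluor reagent was added for 30 min before fluorescence was read.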

[11] = qHTS assay to identify small molecule antagonists of the androgen receptor (AR) signaling pathway using the MDA cell line in the presence of 0.5 nM R1881 - cell viability counter screen (AID 1259242); further: nearly all actives have a fitted effect of over 45% in size
Procedure, shortened: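 Human breast carcinoma MDA-kb2 cells, cultured without CO2, receive compounds alongside 0.5 nM (final) R1881 agonist. After 16 hr at 37C, viability is taken as live-cell protease signal.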

[12] = biological target: Estrogen receptor (Homo sapiens) (UniProt P03372); assay: qHTS assay to identify small molecule antagonists of the estrogen receptor alpha (ER-alpha) signaling pathway using the BG1 cell line in the presence of 0.1 nM 17-beta-estradiol (AID 1259244); further: nearly all actives have a fitted effect of over 50% in size; further: potency means the concentration at half of the fitted maximal effect
Estrogen receptor (Homo sapiens), sequence (P03372 whole entry, looked up): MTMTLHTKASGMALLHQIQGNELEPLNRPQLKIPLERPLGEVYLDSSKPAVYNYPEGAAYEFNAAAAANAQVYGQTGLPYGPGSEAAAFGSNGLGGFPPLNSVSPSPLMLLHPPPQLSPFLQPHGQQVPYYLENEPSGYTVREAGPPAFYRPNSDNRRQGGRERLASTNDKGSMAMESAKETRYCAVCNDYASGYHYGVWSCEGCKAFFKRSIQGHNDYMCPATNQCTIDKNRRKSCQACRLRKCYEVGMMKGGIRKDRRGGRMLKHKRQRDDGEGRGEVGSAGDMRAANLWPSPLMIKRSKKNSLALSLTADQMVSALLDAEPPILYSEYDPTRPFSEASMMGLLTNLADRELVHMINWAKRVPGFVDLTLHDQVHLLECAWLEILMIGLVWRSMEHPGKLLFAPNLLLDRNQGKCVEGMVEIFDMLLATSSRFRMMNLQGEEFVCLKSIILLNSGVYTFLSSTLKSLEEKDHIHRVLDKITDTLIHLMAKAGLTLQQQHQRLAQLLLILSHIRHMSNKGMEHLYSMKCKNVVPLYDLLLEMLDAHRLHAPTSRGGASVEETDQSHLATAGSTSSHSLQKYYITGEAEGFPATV
Procedure, shortened: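 Seeding of stripped-serum-adapted VM7Luc4E2 cells, 24 h attachment, compound transfer, then 0.1 nM final 17beta-estradiol; after 22 h incubation, ONE-Glo reagent and luminescence reading.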

[13] = qHTS assay to identify small molecule phospholipidosis (PLD) inducers (AID 1259344; active means well fitted curve in the direction sought with a large enough effect; an effect the other way counts as inactive or inconclusive)
Procedure, shortened: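 After 4 h attachment on collagen I, HepG2 cells were dosed with compound alongside LipidTOX Red, kept 24 h at 37 C, fixed, and imaged for lamellar phospholipid pits.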

[14] = qHTS assay to identify small molecule HDAC inhibitors - cell viability counter screen (AID 1259365)
Procedure, shortened: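 Counter screen in wild-type HCT-116 cells: compounds dissolved in DMSO are pin-transferred onto overnight-plated cells and left 2hr at 37C. ATP-based CellTiter-Glo luminescence then measures viable cells.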

[15] = qHTS assay to identify small molecule agonists of the sonic hedgehog signaling (Shh) pathway - cell viability counter screen (AID 1259366); further: nearly all actives have a fitted effect of over 50% in size; further: potency means the concentration at half of the fitted maximal effect
Procedure, shortened: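 Cells are plated at 2,000 per well and left 4hr at 37C, 5% CO2 before compound addition. After 23hr of treatment, CellTiter-Fluor reagent is added for 1hr at 37C and fluorescence is measured.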

[16] = qHTS assay to identify small molecule antagonists of the sonic hedgehog signaling (Shh) pathway - cell viability counter screen (AID 1259367); further: nearly all actives have a fitted effect of over 55% in size; further: potency means the concentration at half of the fitted maximal effect
Procedure, shortened: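 Conditioned medium drove Shh signaling in 3T3 Gli1-Luc cells exposed to compounds at 37C and 5% CO2. Viability was determined from CellTiter-Fluor fluorescence, with reagent incubated 1 hr after 23 hr of treatment.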

[17] = A CellTox Green Cytotoxicity Assay to monitor cytotoxicity in HepG2 cells - 32 hour (AID 1224883); further: nearly all actives have a fitted effect of over 50% in size; further: potency means the concentration at half of the fitted maximal effect
Procedure, shortened: as §2

[18] = biological target: Androgen receptor (Homo sapiens) (UniProt P10275); assay: qHTS assay to identify small molecule antagonists of the androgen receptor (AR) signaling pathway using the MDA cell line in the presence of 0.5 nM R1881 (AID 1259243); further: nearly all actives have a fitted effect of over 50% in size
Androgen receptor (Homo sapiens), sequence (P10275 whole entry, looked up): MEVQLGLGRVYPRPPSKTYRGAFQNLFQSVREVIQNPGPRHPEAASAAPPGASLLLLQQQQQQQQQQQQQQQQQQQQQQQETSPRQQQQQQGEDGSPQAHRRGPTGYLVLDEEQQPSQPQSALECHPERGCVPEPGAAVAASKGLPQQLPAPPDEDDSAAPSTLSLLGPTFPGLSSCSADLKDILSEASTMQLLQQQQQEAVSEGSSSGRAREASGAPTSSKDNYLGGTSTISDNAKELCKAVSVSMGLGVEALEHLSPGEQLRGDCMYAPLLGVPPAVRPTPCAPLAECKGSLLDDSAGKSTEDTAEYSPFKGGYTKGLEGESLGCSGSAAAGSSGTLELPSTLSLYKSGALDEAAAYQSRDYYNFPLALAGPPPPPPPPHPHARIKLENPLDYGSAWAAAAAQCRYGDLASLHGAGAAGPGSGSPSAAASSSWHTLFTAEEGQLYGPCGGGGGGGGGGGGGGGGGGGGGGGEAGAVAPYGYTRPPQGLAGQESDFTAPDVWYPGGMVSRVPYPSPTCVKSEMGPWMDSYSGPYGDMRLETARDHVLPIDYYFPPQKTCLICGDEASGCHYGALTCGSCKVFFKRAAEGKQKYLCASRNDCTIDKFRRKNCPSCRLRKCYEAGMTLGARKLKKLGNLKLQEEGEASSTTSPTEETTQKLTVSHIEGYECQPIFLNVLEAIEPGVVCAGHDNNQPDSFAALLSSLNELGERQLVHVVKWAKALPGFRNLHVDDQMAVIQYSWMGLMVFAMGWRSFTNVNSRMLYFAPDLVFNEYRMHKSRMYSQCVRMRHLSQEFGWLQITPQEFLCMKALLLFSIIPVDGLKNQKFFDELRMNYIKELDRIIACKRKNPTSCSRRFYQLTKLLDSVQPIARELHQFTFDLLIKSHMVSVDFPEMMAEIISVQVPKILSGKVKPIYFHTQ
Procedure, shortened: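 Cells: MDA-kb2 (MMTV-luc). Stimulus: 0.5 nM R1881. Time: 16 hr, 37C, no CO2. Detection: ONE-Glo luminescence after 30 min at RT.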

[19] = qHTS assay to identify small molecule HDAC inhibitors (AID 1259364); further: potency means the concentration at half of the fitted maximal effect;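 further: wild-type HCT-116 cells with endogenous class I/II HDAC activity; nearly all actives have a fitted effect of over 45% in size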
Procedure, shortened: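 After a 2 hr compound incubation (37C, 5% CO2), HCT-116 cells seeded at 1,500/well the day before received HDAC-Glo reagent; signal read as luminescence after 30 min at room temperature.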

[20] = qHTS assay to identify small molecule agonists of the sonic hedgehog signaling (Shh) pathway (AID 1259368; calls by dose curve;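 further: NIH/3T3-derived 3T3Gli1-Luc cells carrying a stable Gli1-driven firefly luciferase reporter; series mostly up to about 92 µM; nearly all actives have a fitted effect of over 15% in size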)
Procedure, shortened: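 Stable NIH/3T3 Gli1-Luc reporter clone; 24 hr cpd exposure after a 4 hr settling period; luminescence endpoint.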

Measured: Potency

CCC1(CC)C(=O)NC(=O)NC1=O
not listed: [17] | [18] | [19] | [20]
inactive: all other assays above

Clc1ccc2ccccc2c1
active: [1] 50.5 µM
not listed: [3] | [5] | [6] | [7] | [13]
inactive: all other assays above

CCCCOC(=O)CCC(=O)OCCCC
not listed: [12] | [13] | [16] | [17] | [18] | [19]
inactive: all other assays above

C=CCOC(=O)C(C)(C)OC(=O)c1cc(-n2c(=O)cc(C(F)(F)F)n(C)c2=O)ccc1Cl
active: [5] 19.1 µM
not listed: [6] | [12] | [13] | [18]
inactive: all other assays above

COc1ccc2c(c1OC)C(=O)O[C@H]2[C@@H]1c2cc3c(cc2CCN1C)OCO3
active: [15] 5.96 µM | [16] 5.96 µM
not listed: [2] | [12]
inactive: all other assays above

O=C(Cc1ccccc1)c1ccccc1
active: [19] 27.3 µM
not listed: [3] | [6] | [9] | [13] | [18]
inactive: all other assays above

NC(=S)c1c(Cl)cccc1Cl
not listed: [2] | [13] | [18]
inactive: all other assays above

CC(Oc1cccc(Cl)c1)C(=O)O (stereo not given)
not listed: [6] | [12] | [13] | [16] | [18] | [20]
inactive: all other assays above

COCc1cnc(C2=NC(C)(C(C)C)C(=O)N2)c(C(=O)O)c1 (stereo not given)
not listed: [2] | [13] | [19] | [20]
inactive: all other assays above

CCCN(CCOc1c(Cl)cc(Cl)cc1Cl)C(=O)n1ccnc1
active: [5] 22.3 µM and 27.5 µM
not listed: [6] | [8] | [12] | [13] | [17] | [18]
inactive: all other assays above

O=C1c2ccccc2C(=O)N1SC(Cl)(Cl)Cl
inactive: [2] | [3] | [7] | [8] | [9] | [10] | [14] | [20]
active: [1] 21.6 µM and 8.71 µM | [17] 24.2 µM and 12.3 µM | [4] 19.5 µM | [5] 5.42 µM and 6.16 µM | [12] 15.1 µM and 21.7 µM | [15] 12 µM and 9.69 µM

Nc1ccc2c(c1)Cc1ccccc1-2
not listed: [5] | [13] | [18]
inactive: all other assays above

CCCC1CCCCN1 (stereo not given)
not listed: [2] | [18]
inactive: all other assays above

CCCCCBr
not listed: [2] | [5] | [6] | [13] | [16] | [20]
inactive: all other assays above

CN(C)C(=O)Nc1cccc(OC(=O)NC(C)(C)C)c1
not listed: [2] | [3] | [13] | [18]
inactive: all other assays above

OCCCl
not listed: [2] | [12] | [13] | [18]
inactive: all other assays above
